# A549 viability: Nrf2 qHTS screen for inhibitors: counterscreen for cytotoxicity; hit rate 0.16% among 390,000; AID 504648, 2011; A549 ARE-Fluc cells, CellTiter-Fluor viability, 18-24 h; Potency, µM (highest dose often 46 µM), for inactives: top-dose activity change, negative = cytotoxicity, actives largely listed as inhibitors; note: % is set by controls: 0 for no effect and ±100 for the full control effect
#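 Cytotoxicity counterscreen: CellTiter-Fluor fluorescence was measured in A549 ARE_Fluc cells after 18-24 h of compound exposure in a concentration series. The subsequent BugLite luminescent read reports ARE-luciferase activity.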
# Nrf2 block: Nrf2 qHTS screen for inhibitors | A549 ARE-Fluc reporter, luciferase luminescence, 18-24 h | Potency, µM (titrated, usually from 46 µM), for inactives: top-dose activity change, negative = inhibition, hits mostly inhibitors | hit rate 2.1% among 360,000; note: % is set by controls: 0 for no effect and ±100 for the full control effect; nearly all actives have a fitted effect of over 60% in size
#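 Cells were seeded and rested 2 h, then exposed to compounds for 18-24 h. CellTiter-Fluor was read first as a viability measure. BugLite was added 15 min before the final luminescent read of ARE-luciferase activity in A549 cells.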
# Pin1 inhibitor: qHTS Assay to Find Inhibitors of Pin1. Potency, µM (series often up to 115 µM), for the others: at the highest dose activity, negative = inhibition, hits mostly inhibitors. Pin1 FP peptide displacement, HiFluor488, 10 min. hit rate 0.009% among 390,000; active = well fitted inhibition curve with a large enough effect in the polarisation, with a control signal flat, not every such curve was filed as active; inconclusive = small, poorly fitted or top-dose-only effect, or effect the other way, or a change in a side signal; inactive = no such curve, though single readings can be large or run the other way; the % refers to the polarisation; note: % is set by controls: 0 for no effect and ±100 for the full control effect
# Target sequence (Q13526 whole entry, looked up): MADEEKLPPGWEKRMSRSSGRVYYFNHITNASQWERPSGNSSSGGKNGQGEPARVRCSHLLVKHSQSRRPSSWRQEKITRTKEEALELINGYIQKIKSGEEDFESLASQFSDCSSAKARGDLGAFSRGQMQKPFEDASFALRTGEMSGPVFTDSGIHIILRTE
# Nrf2 activator: qHTS of Nrf2 Activators. AID 624171, 2012. Potency, µM (top dose mostly 46.1 µM), for the others: at the top dose activation, usual class: activators. AREc32 ARE-luciferase reporter (MCF7-derived line), luminescence, 24 h. hit rate 0.31% among 410,000; note: % of control where 0% means no effect; nearly all actives have a fitted effect of over 65% in size
#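 Cells of the AREc32 ARE-luciferase line are plated in OPTI-MEM containing 5% FBS and left overnight at 37 deg C. Compounds are pinned in, incubation continues 24 hr, and firefly luciferase signal is then measured.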
# * marks the source's active call; other numbers are inactive results; ? = inconclusive; nt = no result given; [ ] = remark or other dose. Most compounds without a hit are left out; they make up all but 2.2% or so of the library. Unless noted, calls come from the whole dose curve; as a rule, active = well fitted curve in the direction sought with a large enough effect; inconclusive = small, poorly fitted or top-dose-only effect, or another doubt; inactive = no such curve, though single readings can be large; an effect the other way counts as inactive or inconclusive. Potency is the fitted concentration of half-maximal effect.
SMILES,A549 viability,Nrf2 block,Pin1 inhibitor,Nrf2 activator
Cc1ccc(Sc2ccc([N+](=O)[O-])cc2[N+](=O)[O-])nc1,-12%,2%,-8%,16µM*
CC1CCCN(c2nc(NCc3ccco3)nc(N)c2[N+](=O)[O-])C1 (stereo not given),1%,18µM*,-1%,20%[9.22 µM]
CC(=O)c1ccc(NC(=O)c2cn(-c3ccccc3)nc2-c2ccc(Br)cc2)cc1,-5%,7%,37%,0%
Cc1ccc(CCNC(=O)c2cc3ccccn3n2)cc1,15%,?,?,0%
C=CC[C@H](CC(=O)N(CCO)Cc1ccccc1)C(=O)NC[C@H](OC(=O)[C@@H](CC=C)Cc1ccc(F)cc1)c1ccccc1,?,18µM*,2%,-5%
CCCN1CCN(C(=S)Nc2ccccc2C(F)(F)F)CC1,-2%,16µM*,-7%,2%
O=C(CNc1ccc2ccccc2c1)N/N=C/c1ccc([N+](=O)[O-])o1,-3%,-5%,-8%,16%
O=C(OCCOc1cccc(Cl)c1)c1cc(S(=O)(=O)N2CCCCC2)ccc1N1CCOCC1,-17%,12µM*,-2%,3%
CC1CC1C(=O)Nc1nc(-c2ccc(Cl)s2)cs1 (stereo not given),2%,23µM*,-6%,5%
O=C(/C=C/c1cccc([N+](=O)[O-])c1)Nc1cccc(NC(=O)c2ccco2)c1,?,21µM*,0%,3%
CN(C(=O)c1sc2nc(N3CCOCC3)c3c(c2c1N)CCCC3)c1ccccc1,1%,16µM*,1%,1%
Cc1ccccc1Cn1c(C)c(CNCCCc2ccccc2)c(C(=O)O)c1C,0%,-2%,-20%,0%
CCOC(=O)c1sc(=S)n(C)c1NC(=O)c1ccccc1C,-3%,26%,-16%,2%
CCc1ccc(S(=O)(=O)c2nnn(-c3ccc(F)cc3)c2N)cc1,-4%,13µM*,5%,-1%
COc1ccc(-c2cc(=O)oc3c4c(ccc23)OCN(Cc2cccc(OC)c2)C4)cc1,-5%,19%,18%,7%
COC(=O)c1cc(=O)n(Cc2ccc(OC)c(OC)c2)c(=Nc2ccc(F)cc2)s1,?,?,-3%,0%
CCC(=O)NC(c1cc(Cl)c2cccnc2c1O)c1cccn1C (stereo not given),-11%,26µM*,-5%,nt
CNC(=O)c1cc(S(=O)(=O)NCc2ccncc2)ccc1OC,5%,?,-8%,0%
O=C(CSc1ncnc2ccccc12)Nc1cccc(S(=O)(=O)N2CCOCC2)c1,-10%,16µM*,8%,15%
CC(=O)C1CCN(c2ncc(-c3ccc4c(c3)OCCCO4)s2)CC1,nt,nt,2%,nt
Cc1ccccc1NC(=O)c1ccc(N/N=C/c2ccccc2O)c([N+](=O)[O-])c1,-3%,12%,6%,-1%
Cc1cccc(C)c1OCCCCn1c(C2CC(=O)N(c3ccc(F)cc3)C2)nc2ccccc21 (stereo not given),?,21µM*,13%,0%
CC(C)CCN(Cc1ccco1)C(=O)c1cc2c(Cl)nc3ccccc3c2s1,0%,-3%,62%,-1%
O=C(Cn1ncc2c3ccccc3n(Cc3ccccc3)c2c1=O)N1CCN(c2ccccn2)CC1,11%,-2%,14%,-1%
COc1ccc(C(=O)Nc2ccccc2-c2nc3ccccc3s2)c(OC)c1,2%,nt,?,11%
SMILES,A549 viability,Nrf2 block,Pin1 inhibitor,Nrf2 activator
O=C(CN1CC(=O)Oc2ccccc21)OCC(=O)c1ccc(F)cc1,?,-5%,-13%,?
COc1cccc(-n2c(C)nc3c(cnn3-c3ccc(C)c(C)c3)c2=O)c1,-2%,-61%,7%,5%
COc1ccc(-c2noc(CCC(=O)Nc3cccc(C)c3)n2)cc1,-21%,?,-2%,0%
O=C(Cn1ncc2c3ccccc3n(Cc3ccccc3)c2c1=O)N1CCN(c2ncccn2)CC1,-4%,16µM*,26%,0%
COc1ccc(/C=C2\SC(=S)N(CCC(=O)NCCCN3CCOCC3)C2=O)cc1,12µM*,?,-10%,12%
COc1ccc(N2CCN(Cc3nnc(-c4cccc(Br)c4)o3)CC2)cc1,2%,11%,5%,0%
C=CCCN(Cc1ccc(OC)cc1)S(=O)(=O)c1ccccc1Br,9%,-25%,-3%,nt
COc1cc2c(cc1OC)CN(C(=O)CCOc1ccccc1C)CC2,?,-12%,-8%,0%
Cc1oc2ncn(C)c(=O)c2c1C(=O)N(C)c1ccccc1F,12%,?,-1%,-1%
CC1=NN(c2nc3ccccc3[nH]2)C(=O)C1Cc1ccccc1 (stereo not given),-27%,23µM*,-7%,7%

# Screening results as filed in PubChem BioAssay.
